The record followed here is PubChem BioAssay (Tox21).

A short description of assay [1]: qHTS assay to identify small molecule agonists of the vitamin D receptor (VDR) signaling pathway - cell viability counter screen (AID 743224). Also: series mostly up to about 63 µM; nearly all actives have a fitted effect of over 50% in size. Summed up: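 CellTiter-Glo viability readout on VDR-bla cells, measured after 16 h of compound treatment at 37C in the same wells.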
Background: qHTS replaces the single test concentration by a dilution series.

Assay [2] is described as follows: qHTS assay to identify small molecule agonists of the NFkB signaling pathway (AID 1159509; active = well fitted curve in the direction sought with a large enough effect in the signal ratio in the repeat runs, not every such curve was filed as active; the % refers to the signal ratio; also: series mostly up to about 61 µM). Summed up:
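Pathway activation was measured in ME-180 cells stably expressing beta-lactamase under NF-kB response element control. Substrate cleavage was read as the 460/530 nm emission shift after 5 hr compound incubation.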

The nature of assay [3]: qHTS assay to identify small molecule agonists of the NFkB signaling pathway - cell viability counter screen (AID 1159515; calls by dose curve; also: series mostly up to about 61 µM; nearly all actives have a fitted effect of over 55% in size). Summed up: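 Tox21 library compounds were tested for cytotoxicity against NFkB-bla ME-180 cells during a 5 hr exposure at 37 C. CellTiter-Glo luminescence served as the viability read-out.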
Assay [4] can be described thus: qHTS assay to identify small molecule agonists of the endoplasmic reticulum stress response signaling pathway (AID 1159516; active = well fitted activation curve with a large enough effect in the signal ratio in the repeat runs, not every such curve was filed as active; the % refers to the signal ratio). Summed up: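 Fluorescence at 460 and 530 nm (405 nm excitation) reports beta-lactamase from an ER stress response element in HeLa cells treated 5 hr at 37 C.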
The nature of assay [5]: qHTS assay to identify small molecule agonists of the endoplasmic reticulum stress response signaling pathway - cell viability counter screen (AID 1159517; calls by dose curve; also: series mostly up to about 61 µM; nearly all actives have a fitted effect of over 50% in size). Summed up: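 In parallel with the ESRE reporter read, cytotoxicity was scored by CellTiter-Glo luminescence (30 min, room temperature) on HeLa ESRE-bla cells dosed for 5 hr.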
Assay [6] in a line: qHTS assay to identify small molecule antagonists of the retinoid-related orphan receptor gamma (ROR-gamma) signaling pathway - cell viability counter screen (AID 1159520). Also: nearly all actives have a fitted effect of over 50% in size. Summed up:
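Tet-on ROR gamma CHO cells were given compounds for 2 hr, then doxycycline hyclate at 1 uM final, and incubated 16 hr at 37 C. Viability was measured as ATP content by CellTiter-Glo luminescence.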

For assay [7], the target named is Nuclear receptor ROR-gamma (Homo sapiens) (UniProt P51449). Briefly: qHTS assay to identify small molecule antagonists of the retinoid-related orphan receptor gamma (ROR-gamma) signaling pathway (AID 1159521;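 also: CHO cells with doxycycline inducible ROR-gamma driving an RORE luciferase reporter; top concentration of the series differs between compounds; nearly all actives have a fitted effect of over 50% in size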). Summed up:
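Readout: ONE-Glo luciferase luminescence, 30 min at room temperature. System: Tet-on RORγ CHO, RORE-LUC. Sequence: compound 2 h, doxycycline 1 uM final, 16 h at 37 C.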

The nature of assay [8]: qHTS assay to identify small molecule agonists of the AP-1 signaling pathway - cell viability counter screen (AID 1159525; calls by dose curve; also: nearly all actives have a fitted effect of over 55% in size). Summed up: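 Same-well cytotoxicity counter screen of the Tox21 10K library in ME-180 cells. The readout is ATP-dependent luminescence after 5 h compound treatment. Data are normalised to DMSO and tetra n-octyl ammonium bromide controls.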
Assay [9] in a line: qHTS assay to identify small molecule agonists of the AP-1 signaling pathway (AID 1159526; calls by dose curve).
Assay [10] concerns the target Retinoic acid receptor RXR-alpha (Homo sapiens) (UniProt P19793). In words: qHTS assay to identify small molecule agonists of the RXR signaling pathway (AID 1159527; calls by dose curve; also: nearly all actives have a fitted effect of over 35% in size). Summed up:
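Reporter activation is measured as beta-lactamase activity via FRET substrate cleavage (emission 460/530 nm) in HEK 293T cells expressing an RXR-alpha-driven bla construct, following 16 hr compound exposure at 37 C.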

Assay [11] can be described thus: qHTS assay to identify small molecule antagonists of the retinoid acid receptor (RAR) signaling pathway - cell viability counter screen (AID 1159551). Also: nearly all actives have a fitted effect of over 35% in size. Summed up: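 In this counter screen, the RARE-luciferase line C3RL4 was exposed for 6 h at 37 C and 5% CO2 to compounds with retinol at 1 uM final. Cellular ATP, read by luminescence, served as the viability measure.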

A short description of assay [12]: qHTS assay to identify small molecule antagonists of the vitamin D receptor (VDR) signaling pathway - cell viability counter screen (AID 743225). Also: nearly all actives have a fitted effect of over 50% in size. Summed up: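 Cytotoxicity toward the VDR-bla HEK 293T line was scored by ATP-based CellTiter-Glo luminescence, read in the wells already used for the beta-lactamase readout after 16 h compound treatment under 3 nM 1-alpha,25-dihydroxyvitamin D3 stimulation.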

Assay [13] is described as follows: qHTS assay to identify small molecule agonists of the RXR signaling pathway - cell viability counter screen (AID 1159529). Summed up: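 Tox21 10K compounds were tested for cytotoxicity against GeneBLAzer RXR-alpha HEK 293T cells grown in 2% charcoal-stripped FBS. Exposure lasted 16 hr at 37 C, 5% CO2; viability read by CellTiter-Glo luminescence.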
The nature of assay [14]: qHTS assay to identify small molecule antagonists of the retinoic acid receptor (RAR) signaling pathway (AID 1159552; also: nearly all actives have a fitted effect of over 50% in size; also: potency is read from the fitted curve at half-maximal effect). Summed up: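 Overnight-plated C3RL4 reporter cells get compound, then retinol to 1 uM final; plates sit 6 hr at 37 C, 5% CO2. A luciferase reagent is added and light output recorded after 30 min at room temperature.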
The nature of assay [15]: qHTS assay to identify small molecule agonists of the retinoic acid receptor (RAR) signaling pathway (AID 1159553). Summed up: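 In this cell-based screen, 1,000 C3RL4 cells per well were cultured overnight, dosed with test chemicals in DMSO for 6 hr, and assessed for RARE luciferase luminescence.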

Results filed as inconclusive are left out. A number with no mark means an inactive call. The source made the active and inactive calls. Unless noted, calls follow the shape of the dose curve; as a rule, active = well fitted curve in the direction sought with a large enough effect in the repeat runs; inconclusive = weak or mixed curves; inactive = no such curve, though single readings can be large; an effect the other way counts as inactive or inconclusive.

Sequence of Retinoic acid receptor RXR-alpha (Homo sapiens) (P19793 whole entry, looked up): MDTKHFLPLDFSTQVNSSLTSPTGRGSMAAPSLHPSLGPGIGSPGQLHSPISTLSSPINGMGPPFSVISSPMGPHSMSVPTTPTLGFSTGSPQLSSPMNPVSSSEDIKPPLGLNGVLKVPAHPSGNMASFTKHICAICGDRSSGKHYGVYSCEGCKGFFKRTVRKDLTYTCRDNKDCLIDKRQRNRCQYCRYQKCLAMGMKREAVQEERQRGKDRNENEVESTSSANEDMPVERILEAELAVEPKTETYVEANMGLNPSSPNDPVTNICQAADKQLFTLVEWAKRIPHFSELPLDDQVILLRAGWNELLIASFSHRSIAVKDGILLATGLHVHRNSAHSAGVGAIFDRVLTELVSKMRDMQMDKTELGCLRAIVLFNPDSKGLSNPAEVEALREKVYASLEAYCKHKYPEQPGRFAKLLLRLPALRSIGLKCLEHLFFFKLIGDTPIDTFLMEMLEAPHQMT

`C[N+](C)(C)CC[N+]1(C)Cc2c(Cl)c(Cl)c(Cl)c(Cl)c2C1`: the molecule was classed as inactive in assay [1], in assay [2], in [3], in assay [4], in assay [5] and in assay [8]. Besides, the molecule was called inactive in assay [11]. In addition, the Potency entry in assay [6], in assay [7], in [9] and in [10] was “inactive” each time.

Consider `CC(C)(C)N(CCO)CCO`, for which the call in assay [1], in [12], in assay [2], in assay [3], in assay [4] and in assay [5] was inactive. Besides, the result in assay [8] and in assay [11] was inactive. The Potency entry in [6], in [7], in [9], in [13], in assay [14] and in assay [15] was “inactive” in each case.

Consider `NCCN1CCNC1=O`, for which the result in assay [1], in [2], in assay [3], in assay [4], in assay [5] and in [8] was inactive. The Potency result in assay [6], in assay [7], in assay [9], in [10] and in [13] was “inactive” throughout.

With `CCCCCC[C@@H](CCC)C(=O)O`, the molecule was called inactive in assay [1], in assay [12], in [2], in [3], in assay [4] and in [5]. Besides, the result in assay [8] and in [11] was inactive. For the same molecule, the Potency entry in assay [6], in [7], in assay [9], in [10], in assay [14] and in assay [15] was “inactive” throughout.

`O=S(=O)(O)c1ccccc1O`: the molecule was classed as inactive in assay [1], in [12], in assay [2], in assay [3], in assay [4] and in assay [5]. In addition, the molecule was classed as inactive in assay [8] and in assay [11]. Also, the Potency result in assay [6], in assay [7], in assay [9], in assay [13], in [14] and in assay [15] was “inactive” each time.

On to `CC(=O)c1ccc(C)cc1`, for which the call in assay [1], in assay [12], in assay [2], in assay [3], in assay [4] and in [5] was inactive. Also, the result in [8] was inactive. Moreover, the Potency result in assay [6], in assay [7], in [9], in assay [10] and in [13] was “inactive” throughout.

As to `C=C(C)C(=O)NCCC[N+](C)(C)C`, the molecule was called inactive in [1], in [12], in [2], in assay [3], in assay [4] and in assay [5]. Also, the result in [8] was inactive. In addition, the Potency entry in [6], in assay [7], in [9], in assay [10] and in assay [13] was “inactive” in each case.

As for `COc1cc(C)cc(O)c1`, the result in assay [1], in assay [12], in [2], in assay [3], in [4] and in assay [5] was inactive. The outcome in [8] and in assay [11] was inactive. Besides, the Potency result in assay [6], in assay [7], in [9] and in [10] was “inactive” in each case.

`CC1(C)OC(=O)Nc2ccc(Br)cc21`: the result in assay [1], in [12], in [2], in [3], in [4] and in assay [5] was inactive. The call in assay [8] and in assay [11] was inactive. For the same molecule, the Potency result in assay [6], in [7], in assay [9] and in [10] was “inactive” in each case.

Take `CC1=CC(=O)CCC1`: the outcome in [1], in [12], in [2], in assay [3], in assay [4] and in [5] was inactive. In addition, the call in [8] and in assay [11] was inactive. Further, the Potency entry in assay [6], in assay [7], in assay [9], in assay [10], in assay [14] and in assay [15] was “inactive” in each case.

In the case of `CN(C)CCn1nnnc1SCC1=C(C(=O)O)N2C(=O)[C@@H](NC(=O)Cc3csc(N)n3)[C@H]2SC1`, the outcome in [1], in assay [12], in assay [2], in assay [3], in [4] and in assay [5] was inactive. For the same molecule, the molecule was classed as inactive in assay [8]. For the same molecule, the Potency result in assay [6], in [7], in assay [9], in assay [10] and in assay [13] was “inactive” each time.

Turning to `Cc1onc(-c2ccccc2)c1-c1ccc(S(N)(=O)=O)cc1`, the call in assay [2], in assay [3], in assay [4], in [5], in assay [8] and in [11] was inactive. Also, the Potency result in [6], in assay [7], in assay [9], in [13], in assay [14] and in [15] was “inactive” in each case.

As to `CC/C=C\C#N`, the molecule was called inactive in [1], in [12], in assay [2], in assay [3], in assay [4] and in assay [5]. For the same molecule, the call in [8] was inactive. The Potency entry in assay [6], in assay [7], in assay [9], in [10] and in assay [13] was “inactive” each time.

Take `O=c1[nH]c(=O)n([C@H]2O[C@H](CO)[C@@H](O)[C@@H]2O)cc1/C=C\Br`: the molecule was called inactive in [1], in assay [2], in assay [3], in assay [4], in [5] and in assay [8]. Further, the molecule was called inactive in assay [11]. In addition, the Potency entry in assay [6], in assay [7], in assay [9] and in assay [10] was “inactive” throughout.

Take `CC(C)(C)C(=O)/C=C/c1ccc(Cl)cc1`: the call in assay [1], in [12], in assay [2], in [3], in [4] and in assay [5] was inactive. The outcome in assay [8] and in assay [11] was inactive. Moreover, the Potency result in assay [6], in assay [7], in [9], in assay [13], in [14] and in assay [15] was “inactive” each time.

For the molecule `C=CCn1c(=O)n([C@@H]2O[C@H](CO)[C@@H](O)[C@H]2O)c2nc(N)[nH]c(=O)c21`, the molecule was called inactive in assay [1], in assay [12], in assay [2], in assay [3], in assay [4] and in [5]. Also, the molecule was called inactive in [8] and in assay [11]. Besides, the Potency result in [6], in assay [7], in assay [9] and in [10] was “inactive” in each case.

On to `O=S(=O)(c1cccc2cnccc12)N1CCCNCC1`, for which the call in [1], in assay [12], in [2], in assay [3], in assay [4] and in assay [5] was inactive. Also, the result in assay [8] and in assay [11] was inactive. Also, the Potency result in assay [6], in assay [7], in assay [9], in assay [10] and in [15] was “inactive” in each case. Moreover, the Potency in [14] is 29.8 µM (active).

`CCOC(=O)Nc1ccc2c(c1)N(C(=O)CCN1CCOCC1)c1ccccc1S2`: the result in assay [1], in assay [2], in [3], in assay [4], in assay [5] and in assay [8] was inactive. For the same molecule, the call in assay [11] was inactive. For the same molecule, the Potency entry in assay [6], in assay [7], in assay [9], in assay [13], in [14] and in assay [15] was “inactive” each time.

As to `CCCOCC(C)OCC(C)O` (configuration not stated), the molecule was classed as inactive in assay [1], in assay [2], in assay [3], in assay [4], in [5] and in assay [8]. For the same molecule, the outcome in assay [11] was inactive. Moreover, the Potency entry in [6], in assay [7], in [9] and in [10] was “inactive” throughout.
